CCHFV vOTU inh: CCHFV vOTU protease inhibition | Pep-AMC fluorescence | inhibition, % at 11.5 µM | 370,000 tested, 0.55% active | AID 651958; note: 0% = vehicle wells with enzyme and 100% = no enzyme wells
SARS 3CLpro inh: SARS-CoV 3CLpro protease inhibition. P0C6X7. recombinant SARS-CoV 3CLpro, quenched FRET peptide cleavage. inhibition, % at 6 µM. 290,000 tested, 0.14% active. AID 1706; in the data active = inhibition above about 12%
Mtb FBA inh: inhibitors of M. tuberculosis fructose-bisphosphate aldolase. purified M. tuberculosis FBA, fluorescence read-out. AID 588726. 360,000 tested, 2.3% active. P9WQA3. inhibition, % at 1 µM; in the data active = inhibition above about 27%;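 note: 0% = vehicle and 100% = reference inhibitor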
RecA intein inh: blocks M. tuberculosis RecA intein splicing; cell-free RecA intein splicing, fluorescence; P9WHJ3; inhibition, % (no concentration beside the values); 290,000 tested, 0.75% active; in the data active = inhibition above about 30%;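 note: 0% = vehicle wells and 100% = reference inhibitor control wells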
DUSP3 inh: DUSP3 (human) phosphatase inhibition; P51452; recombinant VHR phosphatase, pNPP absorbance; inhibition, % at 13.3 µM; 290,000 tested, 0.52% active; AID 1654; in the data active = inhibition above about 50%
GDH-TPI counter-1: GDH-TPI coupled enzyme inhibition counter-screen; GDH-TPI coupled enzyme counterscreen, NADH absorbance; inhibition, % at 4.8 µM; 360,000 tested, 1.2% active; AID 588335;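 note: 0% = DMSO wells and 100% = wells lacking the enzyme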
Mtb FBA confirm: confirmation of M. tuberculosis fructose-bisphosphate aldolase inhibitors. shares compounds with Mtb FBA inh. purified M. tuberculosis FBA, fluorescence read-out. inhibition, % at 1 µM. 5,600 tested, 78% active; in the data active = inhibition above about 27%;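 note: 0% = vehicle wells and 100% = reference inhibitor wells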
GDH-TPI counter-2: inhibits GDH-TPI coupling enzymes, flagging Mtb FBA hits. shares compounds with Mtb FBA inh. GDH-TPI coupled enzyme counterscreen, fluorescence. inhibition, % at 1 µM. 5,600 tested, 81% active. AID 652141; in the data active = inhibition above about 10%
Numbers without * were called inactive; x = no result shown; + = active, no number. Hits are enriched below; roughly 4.7% of the tested compounds scored in any of these assays. Cut-off read from the data, not from the text of the source, unless noted: active = inhibition above about 30%; inactive = the rest.

SMILES	CCHFV vOTU inh	SARS 3CLpro inh	Mtb FBA inh	RecA intein inh	DUSP3 inh	GDH-TPI counter-1	Mtb FBA confirm	GDH-TPI counter-2
CCN(CC)C(=O)CC[C@H]1CC[C@]2(CCCN(Cc3nccn3C)C2)O1	-3	x	x	x	x	x	x	x
CCCc1nc(N2CCOCC2)c(C#N)c2c1CCCC2	7	3	30*	7	-2	17	168*	141*
CCN(CC)c1cc(C)c2cc(NC(=O)CNC(C)=O)ccc2n1	-26	2	49*	-4	17	9	101*	110*
COc1ccc(CNC(=O)C2CCCN(S(=O)(=O)c3ccc(-n4cnnn4)cc3)C2)cc1 (stereo unspecified)	-17	-3	0	x	40	16	x	x
Cc1cc(=O)oc2cc(OCC(=O)N3CCN(C(=O)C4COc5ccccc5O4)CC3)ccc12 (stereo unspecified)	-5	9	35*	-2	-9	16	+	+
CN1C(=O)[C@H]2[C@@H](C3CC3)N3C(=O)CN(Cc4ccccn4)C(=O)[C@@]3(Cc3ccccc3)[C@H]2C1=O	5	-5	68*	0	-7	-2	70*	57*
Cc1cc(OCC(=O)N[C@@H](CSCc2ccccc2)C(=O)O)c2c(C)c(C)c(=O)oc2c1	-8	1	62*	0	13	18	78*	68*
CCCc1cc(=O)oc2cc(C)cc(OC(C)C(=O)NCCCn3ccnc3)c12 (stereo unspecified)	-21	0	75*	-4	21	10	175*	164*
CNC(=O)c1cc2cc(OC)ccc2oc1=O	x	-1	59*	-28	12	-1	14	-4
CCCS(=O)(=O)NC(=O)C1(C)CCCN(C(=O)c2cc(C)n(C(C)(C)C)n2)C1 (stereo unspecified)	-3	x	3	x	x	-4	x	x
CCNCc1ccccc1OCc1ccccc1	-10	0	-3	0	38	0	x	x
CN(C)CCNC(=O)c1ccc2c(c1)N(Cc1ccc(F)cc1)CCS2	-87	2	87*	-13	13	-1	-6	-5
CCCc1nc2c(C)cc(Br)cn2c1Cc1cccc(Cl)c1	11	x	x	x	x	x	x	x
CSCC[C@H](NC(=O)OC(C)(C)C)C(=O)N/N=C/c1cccc2cccnc12	-2	-5	0	0	27	15	x	x
Cc1ccc(S(=O)(=O)NCCc2cn3nc(C)c(C)nc3n2)cc1C	-86	-1	64*	-57	3	16	159*	159*
CCOC(=O)c1ccc(N(C(=O)CNC(=O)c2ccco2)C(C(=O)NCC2CCCO2)c2ccc(OC)c(OC)c2)cc1 (stereo unspecified)	-19	-4	-3	0	10	-5	x	x
COC[C@H]1CCCN1c1ccc2c(c1)O[C@@H]1CCN(C1)S2(=O)=O	-3	x	x	x	x	x	x	x
Cc1ccn2c(c1)nc(=O)c1cc(S(=O)(=O)N3CCCCC3)ccc12	-46	0	54*	-3	36	15	45*	39*
CCc1nc(-c2cc3ccc(C)cc3[nH]c2=O)no1	-27	6	30*	0	28	20	91*	82*
OCc1ccccc1-c1cnc2cccnn12	-148	x	105*	x	x	9	113*	86*
Cc1c(OC(C)C(=O)N2C[C@H]3C[C@@H](C2)c2cccc(=O)n2C3)ccc2c3c(c(=O)oc12)CCC3 (stereo partly specified)	3	1	9	7	24	6	x	x
Cc1ccccc1-c1n[nH]nc1C1=CC(=O)C[C@H](c2ccc(F)cc2)C1	8	x	-4	x	x	4	x	x
COc1cc(/C=N/Nc2nc3ccccc3[nH]2)cc(OC)c1O	8	2	-5	9	22	23	x	x
COc1cccc(/C=C/c2nc(S(=O)(=O)c3ccccc3)c(N(C)C)o2)c1	8	0	47*	-24	10	22	58*	44*
CCc1cc2c(CN(C)Cc3ccccc3F)cc(=O)oc2cc1O	-44	-3	58*	-103	31	6	+	+
O=C(CSc1nc2ccccc2c(=O)[nH]1)c1cccs1	7	-1	-1	1	10	5	x	x
O=C1c2ccccc2/C(=C\c2ccc(O[C@@H]3CCCCO3)cc2)N1c1ccccc1	-4	x	x	x	x	x	x	x

Screening results from PubChem BioAssay.
